# DT40 TDP1 CPT = growth inhibition of DT40 Tdp1-/-;hTDP1 cells with camptothecin (screen for TDP1 inhibitors) | chicken DT40 Tdp1-/-;hTDP1 cells + 20 nM CPT, ATP luminescence, 48 h | Potency, µM (highest dose often 46.2 µM), hits mostly inhibitors | actives 12% (n = 420,000) | AID 686979; note: nearly all actives have a fitted effect of over 55% in size
#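 Cell growth measured by CellTiter-Glo luminescence after a minimum 48 h, 37 C compound exposure with 20 nM CPT in Tdp1-knockout DT40 cells stably expressing hTDP1, seeded 400/well; qHTS titration format.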
# DT40 TDP1 no CPT = qHTS for Inhibitors of human tyrosyl-DNA phosphodiesterase 1 (TDP1): qHTS in cells in absence of CPT; DT40 Tdp1-/- hTDP1 cells, no CPT, ATP luminescence, 48 h; Potency, µM (doses to about 46.2 µM), usual class: inhibitors; actives 15% (n = 420,000); note: nearly all actives have a fitted effect of over 55% in size
#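 Camptothecin absent (DMSO only). Human TDP1-complemented DT40 knockout cells, 400 cells/well, 37 °C for minimum 48 hr; ATP measured via CellTiter-Glo, 30 min dark incubation, luminescence.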
# HT1080-NT tox = kills 2HG-producing HT-1080-NT fibrosarcoma cells; actives 1.6% (n = 360,000); AID 686970; HT-1080-NT fibrosarcoma viability, CellTiter-Glo ATP luminescence, 48 h; Potency, µM (highest dose often 46.1 µM), hits mostly cytotoxic;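 note: NT is the 2HG producing partner of a matched IDH1 knockdown line; nearly all actives have a fitted effect of over 55% in size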
#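 HT-1080-NT; 750 cells/well; 5% FBS RPMI; 48 h compound, 37 degrees C; CellTiter-Glo luminescence; curve fitting and curve-class assignment.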
# IL-1B inflam inh = inflammasome signaling inhibition, IL-1 beta readout. AID 743279. THP-1 LPS/ATP IL-1B secretion, AlphaLISA, 16 h; stronger effect = lower value. actives 4.7% (n = 360,000). activity change, % at 57.5 µM; in the data active = activity change below about -50%; inconclusive = mostly about -30% to -49%
#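 Secreted IL-1B measured by AlphaLISA bead assay after 16 h compound exposure of THP-1 cells; compounds (final up to 57.5 uM) added 1 h before LPS (250 ng/mL) and ATP (1.25 mM) stimulation; lower signal means less secretion.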
# HT1080 IDH1KD tx = HT-1080 IDH1 knockdown cell toxicity (counter line); HT-1080 IDH1 knockdown viability, ATP luminescence, 48 h; actives 2% (n = 360,000); Potency, µM (doses to about 46.1 µM), most hits filed as cytotoxic
#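 HT-1080-IDH1KD cells (IDH1 knocked down), 750/well in RPMI with 5% FBS, treated with compound 48 h at 37 degrees C. Viability by CellTiter-Glo luminescence, normalised to DMSO and no-cell wells; concentration-response curves classed.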
# Numbers stand for hits; – = inactive; ? = inconclusive; · = no result given; ! = a repeat was not active; [ ] = dose if it differs, or a comment. Hits are enriched below; roughly 19% of the tested compounds scored in any of these assays. Unless noted, calls come from the whole dose curve; as a rule, active = well fitted curve in the direction sought with a large enough effect; inconclusive = small, poorly fitted or top-dose-only effect, or another doubt; inactive = no such curve, though single readings can be large; an effect the other way counts as inactive or inconclusive.
SMILES,DT40 TDP1 CPT,DT40 TDP1 no CPT,HT1080-NT tox,IL-1B inflam inh,HT1080 IDH1KD tx
Cc1ccc(CNC(=O)c2ccc3c(c2)NC(=O)CS3)cc1,?,–,–,–,–
O=C(NCCc1ccccc1)C1CC(c2ccccc2O)=NO1 (configuration not stated),–,–,–,–,–
CCOc1ccc(S(=O)(=O)N(C)c2ccc(OCC(=O)NCC3CCCCC3)cc2)cc1,16µM,21µM,–,?,–
CCOc1ccc(/C=N/Nc2nc(C)cs2)c(O)c1,10µM,?,–,–,–
NS(=O)(=O)c1ccc(NC(=O)c2ccc(S(=O)(=O)N3CCc4ccccc43)cc2)cc1,?,?,–,–,–
Cc1sc2ncnc(N3CCN(S(=O)(=O)c4ccccc4)CC3)c2c1C,8.2µM,6.5µM,–,–,–
CNc1ncc(C(=O)c2ccc(-c3ccccc3)cc2)s1,–,–,?,–,–
Cc1ccsc1C(=O)N/N=C/C=C/c1ccccc1[N+](=O)[O-],21µM,?,–,–,–
CCOC(=O)c1c(C)[nH]c(CCC(=O)NCc2cc(Br)ccc2OC)c1C,?,18µM,·,·,·
COc1ccc(N2C(=O)CC2(C#N)c2ccc(OCc3ccccc3)cc2)cc1 (configuration not stated),–,–,–,–,–
COc1ccc(/C=C\C(=O)c2c(O)ccc3c(C)cc(=O)oc23)cc1,–,23µM,?,–,?
COc1ccc(-c2csc(-c3c(N)c(C(=O)c4ccccc4)n4ccccc34)n2)cc1,–,?,·,·,·
Cc1ccc(NS(=O)(=O)c2cc(C(=O)NCCSc3ccc(C)cc3)ccc2C)cc1,?,?,?,-53,?
COc1ccc(/C=C/C(=O)O)cc1,–,?,–,–,–
S=C(NC1CC1)N1CCCc2ccccc21,–,–,–,–,–
CN1CCN(c2ncnc3c2ncn3[C@H]2CN(Cc3ccc4c(c3)OCO4)C[C@@H](CO)O2)CC1,–,–,–,–,–
COc1cc(/C=N/NC(=O)c2cc(-c3cccs3)nc3ccccc23)ccc1O,9.2µM,9.2µM,–,–,?
Cc1cnc(C)c(-c2ccc(F)c3c2OC(CNC(=O)Cc2c(C)[nH]c4ccccc24)C3)n1 (configuration not stated),–,–,·,·,·
COc1ccc(-c2nnc(SCC(=O)NC3CCCC3)nc2-c2ccc(OC)c(OC)c2)cc1OC,18µM,21µM,·,·,·
COc1ccc(C(=O)CCC(=O)N2CCN(c3cc(C)ccc3C)CC2)cc1,16.4µM,?,–,?,–
CCn1cc(C(=O)NCCc2ccccc2)c(=O)c2cc(S(=O)(=O)N3CCCC3)ccc21,?,18.4µM,–,–,–
Cc1cc2c(=O)n(C)c(SCC(=O)Nc3cccc(O)c3)nc2s1,?,–,–,–,–
COc1ccccc1-c1cnc2c(Nc3cccc(OC(F)(F)C(F)F)c3)nccn12,?,?,–,–,–
Cc1cc(C)cc(Cn2c3ccc(NC(=S)NC4CCCCC4)cc3c(=O)n2C)c1,23µM,?,–,–,–
O=C(Nc1nc2ccccc2[nH]1)c1ccccc1F,?,12µM,4.6µM,–,5.8µM
SMILES,DT40 TDP1 CPT,DT40 TDP1 no CPT,HT1080-NT tox,IL-1B inflam inh,HT1080 IDH1KD tx
CCN(Cc1ccccc1)Cc1c(O)ccc2c(=O)c(-c3ccc(Cl)cc3)coc12,?,21µM,·,·,·
COc1cccc(OC)c1NC(=O)Cc1nn(C)c(=O)c2ccccc12,?,?,–,–,–
CCc1ccccc1NC(=O)N1CCc2c([nH]c3ccccc23)C1c1ccc(C)cc1 (configuration not stated),16µM,15µM,·,·,·
CC(=O)N(/N=C/c1cccc(C)c1)c1nc(-c2ccc(Br)cc2)cs1,21µM,?,–,–,–
COc1ccc(CNC(=O)c2cccc3c(-c4cccnc4)coc23)cc1OC,1.2µM,1.5µM,?,–,?
COc1cc(NC(=O)CN2CCN(C(=O)C3CCCO3)CC2)c(OC)cc1Cl (configuration not stated),–,–,–,–,–
CNc1ccc(Br)cc(C(=O)/C=C/c2ccc(OC)cc2)c1=O,6.51µM,18.4µM,–,?,–
Oc1csc(Cc2nc(-c3ccc4ccccc4c3)cs2)n1,?,15µM,–,–,–
O=S(=O)(c1ccccc1)N1CCN(S(=O)(=O)c2ccccc2)CC1,–,–,·,·,·
CN(C(=O)CSc1nnc(-c2ccccc2)c(-c2ccccc2)n1)C1CCS(=O)(=O)C1 (configuration not stated),16.4µM,20.6µM,–,–,–
CC(C)(C)c1ccc(OCCC(=O)OCC(=O)Nc2cccnc2Cl)cc1,?,16µM,–,–,–
CCOC(=O)c1c(C)[nH]c(C(=O)OCc2csc(CC(=O)Nc3ccccc3C)n2)c1C,16µM,13µM,–,–,–
Cc1cccc(N2CCN(C(=O)c3cc4c(=O)n(C)c5ccccc5c4n3C)CC2)c1C,?,16µM,–,–,–
COc1ccc(CCNc2cc(C)nc3c(-c4ccccc4)cnn23)cc1OC,?,29.1µM,–,?,?
COC(=O)c1c(NC(=O)Cc2ccccc2)sc2c1C(C(=O)OC)CC2 (configuration not stated),?,?,–,–,–
CCc1nc2c(OCC(=O)c3ccc(F)cc3)cccn2c1N(C)C(=O)c1ccc(OC)cc1,–,–,–,–,–
Cc1ccc2cc(C3C(C#N)=C(N)Oc4c3ccc3cccnc43)c(=O)[nH]c2c1 (configuration not stated),?,?,11µM,–,?
Cc1ccc(S(=O)(=O)N2[C@@H](c3ccccc3F)C(C(=O)O)=CC[C@H]2c2ccc3c(c2)OCO3)cc1,–,–,–,–,–
Cc1ccc(Oc2ccccc2/C=N/O)cc1,12µM,21µM,–,–,–
CC(=O)c1ccc(N2CCN(c3ncnc4onc(-c5ccc(Cl)cc5)c34)CC2)cc1,23µM,16µM,·,·,·
CCOC(=O)c1c(-c2ccccc2)csc1NC(=O)COc1ccc2c(C)cc(=O)oc2c1,?,12µM,–,–,–
COc1ccc(C2=C(C)C(=O)N(Cc3ccc(C(=O)NCc4ccc(C)cc4)cc3)S2(=O)=O)cc1,–,–,·,·,·
CCCn1c(N2CCN(CC(=O)c3c(C)n(C)c4ccc(OC)cc34)CC2)nc2c1c(=O)[nH]c(=O)n2C,?,20.6µM,–,–,?
O=C(CCNS(=O)(=O)c1ccc(OC(F)(F)F)cc1)NC1CC1,–,–,–,–,–
CC1(C(=O)NS(=O)(=O)C2CC2)CCN(C(=O)c2ccccc2C(F)(F)F)C1 (configuration not stated),–,–,–,–,–

# Screening data from PubChem BioAssay.
